According to paper PMC5540273 (PLoS ONE, 2017):

Experiments:
Conditions in all cases: concentration: 1 μM, replicates: in singlicate; n = 1
BMX = test system: BMX
BRAF = test system: BRAF
BRK = test system: T1, BRK
T1 construct: gene PTK6

BRSK1 = test system: BRSK1
BRSK2 = test system: BRSK2
BTK = test system: BTK
BUB1 = test system: BUB1
CAMK1B = test system: CAMK1B
CAMK1D = test system: CAMK1D
CAMK1G = test system: CAMK1G
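Note: KINOMEscan kinase panel screen.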

Compound	%Inh (BMX) [%]	%Inh (BRAF) [%]	%Inh (BRK) [%]	%Inh (BRSK1) [%]	%Inh (BRSK2) [%]	%Inh (BTK) [%]	%Inh (BUB1) [%]	%Inh (CAMK1B) [%]	%Inh (CAMK1D) [%]	%Inh (CAMK1G) [%]
CCNC(=O)/C=C/c1n[nH]c2cc(Sc3ccccc3C(=O)NC)ccc12	18	11	15	38	24	0	48	9	22	20
CN(C)CCOc1ccc(-c2cc(-c3ccc(Cl)c(O)c3)c(-c3ccncc3)[nH]2)cc1.Cl.Cl [SB-684387]	27	96.6	75	0	0	0	83	40	23	0
COc1cccc2c(-c3ccncc3)c(-c3ccc(F)cc3)nn12 [GW468513]	11	38	1	3	0	0	90	0	0	1
Cc1ccccc1CC(=O)N1CCc2cc(-c3cn(C)c4ncnc(N)c34)ccc21 [GSK2603346]	2	0	71	0	0	0	10	0	13	19
O=C(Nc1n[nH]c2nc(-c3ccccc3)ccc12)C1CC1 [SB-708999]	9	4	0	54	37	40	0	35	0	79
CN(c1ccc(NC(=O)Nc2cccc(Cl)c2)cc1)c1ccnc(N)n1.Cl [GW830707]	0	0	8	0	12	0	30	15	5	0
O=C(Nc1n[nH]c2nc(-c3cccc(O)c3)ccc12)C1CC1 [SB-711805]	4	46	0	53	17	0	0	0	19	0
Cc1cccc(Nc2nc(N[C@H]3CCCC[C@H]3N)ncc2C(N)=O)c1.Cl [GSK986310]	13	0	20	16	13	0	89	91.4	61	23
O=C(O)C(F)(F)F.O=c1[nH]ccc2nc(N[C@@H]3CCNC3)nc(Nc3cc(Cl)cc(Cl)c3)c12 [GSK2188764]	27	0	5	19	8	0	99.2	100	97.9	72
Nc1ncc(-c2ccc3nccc(-c4ccncc4)c3c2)cc1S(=O)(=O)N1CCCCC1 [GSK1693850]	22	8	18	0	0	0	13	6	25	2
COc1cccc(-c2nc(-c3ccccc3)[nH]c2-c2ccncc2)c1 [SB-610250]	0	74	16	0	0	0	95.6	0	5	0
COc1ccc(NC(=O)c2ccoc2)cc1-c1ccc(C(=O)NCC2CC2)cc1 [GW810437]	3	0	0	0	4	0	2	19	0	9
CC(C)c1nc(-c2cccc(NS(=O)(=O)c3c(F)cccc3F)c2)c(-c2ccnc(Nc3ccc(N4CCOCC4)nc3)n2)s1.Cl [GSK1723980]	94	100	96.4	16	37	41	93.1	13	32	2
CN(c1ccc(NC(=O)N2CCN(CCCN3CCOCC3)CC2)cc1)c1ccnc(Nc2ccc(CS(C)(=O)=O)cc2)n1.Cl [GW830899]	0	0	27	83	25	0	0	0	5	0
CSc1ccc(NC2=C(c3ccc(Cl)cc3)C(=O)NC2=O)cc1 [SB-317658]	11	0	1	0	0	0	0	61	13	0
COc1cc(Nc2ccnc3cc(-c4ccncc4)ccc23)cc(OC)c1OC.Cl [GW494610]	37	60	19	0	9	90	42	2	0	9

Compound	%Inh (BMX) [%]	%Inh (BRAF) [%]	%Inh (BRK) [%]	%Inh (BRSK1) [%]	%Inh (BRSK2) [%]	%Inh (BTK) [%]	%Inh (BUB1) [%]	%Inh (CAMK1B) [%]	%Inh (CAMK1D) [%]	%Inh (CAMK1G) [%]
Cn1cc(-c2cnc(N)c3c(-c4ccc5c(c4)CCN5C(=O)Cc4ccccc4)csc23)cn1 [GSK2593074]	57	0	92.2	0	7	0	0	0	11	0
CS(=O)(=O)c1cccc(CNc2nc(Nc3ccc4c(c3)CCC(=O)N4)ncc2C(F)(F)F)c1	0	0	0	0	0	0	0	0	8	0
COc1ccc(C2=C(Nc3cccc(O)c3)C(=O)NC2=O)cc1 [SB-390766]	0	6	21	7	49	0	50	73	27	26
CC(=O)Nc1cn2nc(Oc3cccc(NC(=O)c4cccc(C(F)(F)F)c4)c3)ccc2n1	25	99.7	92.1	0	0	4	0	0	24	0
CN(c1ccc(F)c(NC(=O)c2cccc(OC(C)(C)C#N)c2Cl)c1)c1ccc2nc(NC(=O)C3CC3)sc2n1	0	94	0	4	0	22	34	0	0	2
CCn1c(-c2nonc2N)nc2c(-c3ccccc3)ncc(OCCCN)c21.O=C(O)C(F)(F)F.O=C(O)C(F)(F)F [GSK260205]	0	0	0	0	0	0	96.2	7	6	4
Nc1ncc(-c2cn[nH]c2)c2scc(-c3ccc4c(c3)CCN4C(=O)Cc3ccccc3)c12 [GSK2593067]	31	0	96.1	0	0	0	11	0	11	19
Cc1ccc(C)c(NC(=O)Nc2ccc(C)c(-c3ccc(C(=O)Nc4ccncc4)cc3)c2)c1 [GSK1398473]	0	62	25	0	0	0	4	27	13	0
Cl.O=C(Nc1ccc(Oc2ccc3[nH]c(NC(=O)c4ccco4)nc3c2)cc1)Nc1cc(C(F)(F)F)ccc1F [GW683134]	1	69	0	0	0	0	30	29	0	0
COc1cccc(C2=C(Nc3cccc(O)c3)C(=O)NC2=O)c1 [SB-390771]	4	0	33	7	7	0	42	29	13	0
Fc1cc(Cl)ccc1Nc1ccnc2cc(-c3ccc(CN4CCSCC4)o3)ccc12 [GW560106]	20	2	92.3	0	0	37	38	10	11	0
CC(C)c1nc(-c2ccc(F)c(NS(=O)(=O)c3c(F)cccc3F)c2)c(-c2ccnc(Nc3ccc(N4CCOCC4)nc3)n2)s1 [GSK1804250]	90	99.9	94.8	14	0	90	92.7	31	26	4
CNc1nccc(-c2ccc3c(N)n[nH]c3c2)n1 [GSK2206003]	2	0	10	22	15	3	71	0	28	22
c1ccc(Oc2ccc(Nc3ccnc4cc(-c5ccc(CN6CCCCC6)o5)ccc34)cc2)nc1 [GW567143]	6	2	96.5	6	0	0	18	0	19	0
CN1CCN(Cc2ccc(NC(=O)Nc3ccc(N(C)c4ccnc(Nc5ccc(CS(C)(=O)=O)cc5)n4)cc3)cc2)CC1.Cl [GW827654]	69	0	8	19	10	60	51	42	27	23
Cc1ccc(NC(=O)c2cccc(N3CCCCC3)c2)cc1-c1ccc(C(=O)NCC2CC2)cc1 [GSK1917008]	26	88	22	6	3	0	23	27	11	0
